{"source": "ChEMBL document CHEMBL3988442", "about": "“University of Dundee, Small-Polar-MMV Screening Library” (2021)", "note": "About 13,000 (27%) of roughly 48,000 compounds showed an effect of 50% or more. Some of the results follow."}
{"test_system": "Wolbachia pipientis", "assay": "Anti-Wolbachia Cell-Based Screen", "format": "functional", "design": "scale not given: in the data most compounds retested in dose-response had high values", "details": "5 µM", "units": {"Percent Effect": "%"}}
{"smiles": "O=C(Cn1nc2c(cc1=O)CCCC2)N[C@@H](C(=O)O)c1ccccc1", "Percent Effect": 11.26}
{"smiles": "O=C1N(CC2CCCCC2)CCCC1(O)CN1CCc2[nH]ncc2C1", "note": "(centres undefined)", "Percent Effect": -9.247}
{"smiles": "COCC(C)N(C)C(=O)c1nc(S(C)(=O)=O)n2ccccc12", "note": "(centres undefined)", "Percent Effect": -2.923}
{"smiles": "CN1CCC(c2ncc3c(n2)CCN(C(=O)CC2C=CCC2)C3)CC1", "note": "(centres undefined)", "Percent Effect": -2.125}
{"smiles": "Cc1nc(CN2CCCC2Cn2cncn2)nc2ccccc12", "note": "(centres undefined)", "Percent Effect": 12.85}
{"smiles": "COCCOC(=O)N1CCC(c2nccn2CC2CC2)CC1", "Percent Effect": 0.7863}
{"smiles": "O=C(CNC(=O)c1ccoc1)NCCOc1ccc2c(c1)CCC2", "Percent Effect": 14.09}
{"smiles": "CC(C)N1CCO[C@H]2CN(S(=O)(=O)c3ccc(C#N)cc3)C[C@H]21", "Percent Effect": -6.179}
{"smiles": "Cc1cc(=O)[nH]c(NC2CCN(S(=O)(=O)c3ccccc3)CC2)n1", "Percent Effect": 124.4}
{"smiles": "COc1ccc(OCC2CCCN(c3nc(CO)cs3)C2)cc1", "note": "(centres undefined)", "Percent Effect": 99.62}
{"smiles": "Cc1ccc(O[C@@H]2C[C@H]3CN(Cc4nccn4C)CCN3C2)cc1.O=C(O)C(F)(F)F.O=C(O)C(F)(F)F", "Percent Effect": -3.373}
{"smiles": "CN(C)CC1CN(CC(=O)N2CCc3ccccc32)CCO1", "note": "(centres undefined)", "Percent Effect": -2.513}
{"smiles": "C[C@H]1CN(C(=O)c2ccoc2)C[C@@]12CCN(CCN(C)C)C2=O.O=C(O)C(F)(F)F", "Percent Effect": 113.7}
{"smiles": "Cc1cc(CNC(=O)c2cccs2)ccc1S(C)(=O)=O", "Percent Effect": -1.482}
{"smiles": "COc1cccc(CN2CCCC(Cn3nc(C)nc3C)C2)c1", "note": "(centres undefined)", "Percent Effect": 103.7}
{"smiles": "Cc1cnc(N2CC[C@@H]3CN(Cc4ccncc4)CCO[C@@H]3C2)nc1.O=C(O)C(F)(F)F.O=C(O)C(F)(F)F", "Percent Effect": -11.53}
{"smiles": "CCN1CCOC(CNCc2cnc(C(C)(C)C)s2)C1", "note": "(centres undefined)", "Percent Effect": 96.59}
{"smiles": "O=C(O)C(F)(F)F.O=C(c1ccccn1)N1CCCC2(CCN(c3ccsc3)C2=O)C1", "note": "(centres undefined)", "Percent Effect": 9.828}
{"smiles": "CCS(=O)(=O)CCSc1ccc(Cl)cc1", "Percent Effect": 82.02}
{"smiles": "CCS(=O)(=O)N1CCOC2(CCCN(c3cnccn3)C2)C1.O=C(O)C(F)(F)F", "note": "(centres undefined)", "Percent Effect": -12.03}
{"smiles": "O=C(CCc1ccccc1)N1CCn2cc(Cn3cncn3)nc2C1", "Percent Effect": -11.69}
{"smiles": "COc1ccnc(NC(=O)c2cnccn2)c1", "Percent Effect": 0.1681}
{"smiles": "Cc1[nH]c2c(F)cccc2c1CC(=O)NCCCNc1cccnc1", "Percent Effect": 12}
{"smiles": "CN1C(=O)C(c2ccccc2)CC12CCN(CCN1CCCC1=O)CC2", "note": "(centres undefined)", "Percent Effect": -2.19}
{"smiles": "CC(C)N1CCc2[nH]nc(C(=O)N3CCCC3C)c2C1", "note": "(centres undefined)", "Percent Effect": -13.09}
{"smiles": "O[C@@H]1CN(c2cnc3ccccc3n2)CC[C@H]1c1ccc2c(c1)OCO2", "Percent Effect": 98.83}
{"smiles": "CC(C)c1nc(CNc2nccc(CCC(F)(F)F)n2)cs1", "Percent Effect": -5.11}
{"smiles": "Cc1csc(Nc2nccnc2C2CCCN2C(=O)C(C)C)n1", "note": "(centres undefined)", "Percent Effect": 0.9263}
{"smiles": "COCc1nc(CN2CCN(c3ccc(OC)cc3)C(=O)C2C)no1", "note": "(centres undefined)", "Percent Effect": 94.02}
{"smiles": "O=C(C1SCCc2sccc21)N1CCN(CC(F)F)CC1", "note": "(centres undefined)", "Percent Effect": 2.68}
{"smiles": "Nc1cc(CCCNC(=O)NC2CC2)nn1-c1ccccc1", "Percent Effect": -28.53}
{"smiles": "COc1cccc2ccc(CN3CCN(c4cccnc4)CC3)nc12", "Percent Effect": 1.116}
{"smiles": "O=C(Nc1ccccn1)C1=NN(c2ccccc2)C(=O)CN1", "Percent Effect": -0.4273}
{"smiles": "CNC(=O)N1CCC(=Cc2ccccc2)CC1", "Percent Effect": -5.2}
{"smiles": "CCCn1nc(-c2nc(COC)no2)ccc1=O", "Percent Effect": -14.93}
{"smiles": "O=C(c1cnc2c(c1)CCC2)N1CCCC(CO)(CC2CC2)C1", "note": "(centres undefined)", "Percent Effect": -2.632}
{"smiles": "O=C(O)[C@@H]1CN(C(=O)c2cc(C3CC3)n[nH]2)C[C@H]1c1cccc(F)c1", "Percent Effect": -7.697}
{"smiles": "COCCN1CCOCC12CCN(Cc1ccn(C)n1)CC2.O=C(O)C(F)(F)F.O=C(O)C(F)(F)F", "Percent Effect": -14.13}
{"smiles": "CC(C)Nc1ccc2nc(C3CCN(C(C)C)CC3)nn2c1.O=C(O)C(F)(F)F", "Percent Effect": 7.625}
{"smiles": "CC(C)c1nccn1-c1cccc(C2CCCN(C3CCCC3)C2)n1", "note": "(centres undefined)", "Percent Effect": 0.08562}
{"smiles": "CCn1ccnc1S(=O)(=O)Cc1c(C)cc(C)c(C(C)=O)c1C", "Percent Effect": -13.95}
{"smiles": "Cc1ccc(CC(=O)N2Cc3nccn3CC(CN(C)C)C2)cc1.O=C(O)C(F)(F)F", "note": "(centres undefined)", "Percent Effect": 14}
{"smiles": "Cc1cnc(NCC(C)(C)N2CCCCC2)nc1", "Percent Effect": 1.17}
{"smiles": "O=C(CCNC(=O)c1ccoc1)Nc1c(F)cccc1F", "Percent Effect": -2.292}
{"smiles": "CCC(CNC(=O)COC)Oc1cccc(F)c1", "note": "(centres undefined)", "Percent Effect": -17.35}
{"smiles": "COCCN1CCC(c2nc3c([nH]2)CC(C)(C)CNC3=O)CC1", "Percent Effect": -9.725}
{"smiles": "CC1CCc2nc(O)c(C(=O)NCc3ccncc3)cc2C1", "note": "(centres undefined)", "Percent Effect": 0.9729}
{"smiles": "Cc1ccc(CC2COCCN(Cc3ccccc3)C2)nc1", "note": "(centres undefined)", "Percent Effect": 76.14}
{"smiles": "CCOc1nc2cnccc2n(CC(=O)NCCc2ccccc2)c1=O", "Percent Effect": 107.7}
{"smiles": "COC(=O)c1cccc(CNC(=O)CC(F)(F)F)c1", "Percent Effect": -8.665}
{"smiles": "CCc1ccc(S(=O)(=O)NCC2CCN(c3cnccn3)CC2)s1", "Percent Effect": 118.2}
{"smiles": "COC(=O)CNC(=O)CSCc1nc(O)c2cc(C)sc2n1", "Percent Effect": 28.1}
{"smiles": "Cc1nn(CCO)c(C)c1CNCc1cccnc1N(C)C", "Percent Effect": 113.9}
{"smiles": "NC(=O)c1cccc(CC2CCN(C(=O)CCCN3CCOCC3)C2)c1", "note": "(centres undefined)", "Percent Effect": -2.023}
{"smiles": "COC(C)c1cccc(NCc2cccc(O)c2)c1", "note": "(centres undefined)", "Percent Effect": 1.439}
{"smiles": "CCC1CCCCN1C(=O)c1ccc2[nH]nnc2c1", "note": "(centres undefined)", "Percent Effect": 1.78}
{"smiles": "CC(=O)N1CCC(N2CCOC[C@H]2c2nc(-c3ccc(Cl)s3)c[nH]2)CC1", "Percent Effect": -14.52}
{"smiles": "CC(C)Cc1cc(C(=O)N2CCC(C(=O)N3CCOCC3)CC2)on1", "Percent Effect": -1.733}
{"smiles": "CN(C)C(=O)N1CCn2c(Cn3cccn3)cnc2C1", "Percent Effect": -38.04}
{"smiles": "Cn1ccnc1CN1CCCN(C(=O)c2ccc3c(c2)OCO3)CC1", "Percent Effect": 100.5}
{"smiles": "Cc1noc(C)c1CN(C)Cc1csc(-c2ncccn2)n1", "Percent Effect": 0.1209}
{"smiles": "CC(C)N(CCS(C)(=O)=O)Cc1csc(-c2ccccc2F)n1", "Percent Effect": -5.187}
{"smiles": "C1CCN(CCN2CCCCC2C2OCCO2)CC1", "note": "(centres undefined)", "Percent Effect": 105.6}
{"smiles": "O=C(c1ccncc1)N1CCC(Cc2cnc3[nH]ccc3c2)CC1", "Percent Effect": 127.1}
{"smiles": "Cc1nc(N)ncc1C(=O)N1CCCC(CCc2ccc(F)cc2)C1", "note": "(centres undefined)", "Percent Effect": 102.6}
{"smiles": "CS(=O)(=O)N[C@H]1CN(C(=O)CCc2ccc(=O)[nH]n2)C[C@@H]1C1CC1", "Percent Effect": -10.51}
{"smiles": "CC(C)c1n[nH]c(C2CN(C(=O)CCn3ccccc3=O)CCO2)n1", "note": "(centres undefined)", "Percent Effect": 2.958}
{"smiles": "CC1(C)CNC(=O)c2nc(-c3nnc(-c4ccccc4)[nH]3)[nH]c2C1", "Percent Effect": 3.309}
{"smiles": "CC1=N[C@@]2(CC[C@@H]3CN(Cc4ccccc4)C[C@@H]32)C(=O)N1CC1CC1.O=C(O)C(F)(F)F", "Percent Effect": 87}
